These compounds were tested on Sonic hedgehog protein (Shh) (assay: small-molecule binders of Shh protein, primary screen, biochemical, small-molecule microarray, 635/667 nm fluorescence (AID 1151;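 note: Shh protein binding to compounds spotted on small-molecule microarray slides; score combines spot fluorescence intensity with signal-to-noise across triplicate slides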)). Settings: small-molecule microarray binding, 635 nm fluorescence; higher = more signal.

| SMILES | composite z-score |
| --- | --- |
| C=CC[C@@H]1C=C[C@H](ON=C2c3cc(OC)ccc3O[C@H](c3cccc(OC)c3)[C@H]2O)[C@@H](CO)O1 | 0.723 |
| COCCOC(=O)N1C(=O)[C@@]2(c3cc(C#CCNC(N)=O)ccc31)[C@H](c1ccc(O)cc1)N1[C@H](c3ccccc3)[C@H](c3ccccc3)OC(=O)[C@H]1[C@@H]2C(=O)N1CCCCCCC1 | 1.65 |
| CC(C)(C)N1C(=O)[C@H]2[C@H]3[C@H](O)[C@H](O)CC(=NOCc4ccccc4)[C@@H]3CC[C@H]2C1=O | 1.26 |
| O=C1C[C@]2(c3ccc([N+](=O)[O-])cc3)C(=O)N(CCN3CCOCC3)c3cc(CO)ccc3[C@H]2N1CC12CC3CC(CC(C3)C1)C2 | -0.509 |
| CC[C@@H](c1ccccc1)n1c(=O)n2n(c1=O)[C@H]1[C@H](O)[C@@H]3O[C@@H]3C(=NOCC(C)C)[C@H]1CC2 | 0.636 |
| O=C1[C@H]2[C@H]3[C@H](O)[C@H](O)CC(=NO[C@@H]4O[C@H](CO)[C@@H](O)[C@H](O)[C@H]4O)[C@@H]3CC[C@H]2C(=O)N1Cc1ccc2c(c1)OCO2 | 0.666 |
| CC(C)=C1C(=O)C(c2ccccc2)=C2CN3C(=O)N(CCc4ccccc4)C(=O)[C@]3(Cc3ccc(F)cc3)[C@H]21 | -1.74 |
| CO[C@@H]1COC(=O)CCC[C@@H](C)[C@H](OC)COC(=O)[C@H](Cc2ccccc2)NC(=O)CC=C[C@H]1C | 1.99 |
| Cc1ccc(F)cc1S(=O)(=O)N[C@@H]1CCN(Cc2ccc(CC(C)C)cc2)C1 | 0.15 |
| CC(C)[Si]1(C(C)C)O[C@@H](c2ccccc2)c2cc(C3CC3)nc(-c3ccccc3)c21 | 0.397 |
| COC(=O)[C@@]1(Cc2ccc(F)cc2)[C@H]2c3cc(C(=O)N(C)C)n(Cc4ccc(OC)c(OC)c4)c3C[C@H]2CN1C(=O)c1ccccc1 | -0.715 |
| CCOC(=O)CCN1C(=O)[C@H]2[C@H]3[C@H](O)C=CC(=O)[C@@H]3CC[C@H]2C1=O | 0.425 |
| C[C@H](c1ccccc1)N1C(=O)[C@H]2[C@@H]3C(=CC[C@H]2C1=O)C(=O)[C@H]1O[C@H]1[C@H]3O | 0.469 |
| CS(=O)(=O)CCOC(=O)C1=CC(CCCO)=CC(c2cccs2)N(Cc2cccc(OC(F)(F)F)c2)C=C1C(=O)OCCS(C)(=O)=O (stereo unspecified) | 0.37 |
| O=C1[C@H]2[C@H]3[C@H](O)[C@H](O)CC(=NO[C@@H]4O[C@H](CO)[C@@H](O)[C@H](O)[C@H]4O)[C@H]3CC[C@H]2C(=O)N1Cc1ccc2c(c1)OCO2 | -0.928 |
| Cc1cc2c(nc1C)CCCN2CC(C)ON=C1[C@H]2CCn3c(=O)n(-c4ccccc4)c(=O)n3[C@H]2[C@H](O)[C@@H]2O[C@H]12 (stereo partly specified) | 1.03 |
| Cc1cc(C)c(-c2cc([C@H](C)ON=C3[C@H]4CCn5c(=O)n(-c6ccccc6)c(=O)n5[C@H]4[C@H](O)[C@@H]4O[C@H]34)on2)c(C)c1 | 0.767 |
| COc1ccc([Si](C)(C)[C@@H]2[C@@H](CCO)O[C@]3(C(=O)N(Cc4ccc(NC(C)=O)cc4)c4ccccc43)[C@H]2C)cc1 | 1.35 |

| SMILES | composite z-score |
| --- | --- |
| c1ccc(C2NCCc3c2[nH]c2ccccc32)cc1 (stereo unspecified) | -0.12 |
| CC(=O)C[C@H](O)[C@@H](NC(=O)OC(C)(C)C)C(C)C | 0.347 |
| CO[C@H]1O[C@H](CO)[C@@H](OC(=O)Nc2ccc(C#N)cc2)[C@H](OC(=O)c2cc3ccccc3[nH]2)[C@H]1OC(=O)c1cc2ccccc2[nH]1 | 0.746 |
| CO[C@@H]1COC(=O)[C@@H]2CCCN2C(=O)[C@@H](C)COC(=O)[C@H](COCc2ccccc2)NC(=O)CC=C[C@H]1C | 0.731 |
| COc1ccc(O[C@H]2C=C[C@@H](c3ccccc3)O[C@@H]2COC(=O)CCC(C)=NO[C@H](C)c2cn([C@@H]3COC[C@H]3O)nn2)cc1 | 0.754 |
| CC(CCC(=O)OC[C@H]1O[C@H](C#Cc2ccccc2)C=C[C@@H]1Oc1ccc(C)cc1)=NO[C@@H](C)c1cn([C@H](CO)Cc2ccccc2)nn1 | 0.316 |
| CO[C@H]1COC(=O)[C@H](C)COC(=O)CC=C[C@@H](C)[C@H](OC)COC(=O)CC=C[C@@H]1C | 1.55 |
| CCc1cccc(NC(=O)O[C@H]2[C@H](OC(=O)Nc3ccc4c(c3)OCO4)[C@@H](OC(=O)Nc3ccc4c(c3)OCO4)[C@@H](OC)O[C@@H]2CO)c1 | 1.76 |
| CCOC(=O)C[C@H]1[C@H](OC(=O)c2cc3ccccc3oc2=O)[C@@H](NC(=O)c2ccc3ccccc3n2)c2cc(OCCCO)ccc2N1C(=O)c1ccccc1 | 0.574 |
| CCN1C(=O)[C@H]2[C@H]3[C@H](O)[C@H](O)CC(=NOCC=C(C)CCC=C(C)C)[C@H]3CC[C@H]2C1=O | 1.77 |
| O=C1[C@H]2[C@H]3[C@H](O)[C@H](O)CC(=NOCc4ccccc4)[C@@H]3CC[C@H]2C(=O)N1C1CCCCC1 | -0.317 |
| CC(C)=CCCC(C)=CCON=C1[C@H]2CCn3c(=O)n(Cc4cc5c(cc4Cl)OCO5)c(=O)n3[C@H]2[C@H](O)[C@@H]2O[C@H]12 | 0.563 |
| CCCNC(=O)OC[C@H]1O[C@H](CCON=C[C@@H](OC)[C@H](C)C=CCC(=O)OC)C=C[C@@H]1Oc1ccc(OC)cc1 | 1.05 |
| COC(=O)[C@H](C)NC(=O)[C@@H](C)CO | 0.575 |
| C=CCOC(=O)[C@H]1[C@@H]2C(=O)O[C@@H](c3ccccc3)[C@@H](c3ccccc3)N2[C@@H](c2ccc(OCCOC(=O)[C@H]3C[C@H]4C(=O)N5CCC[C@H]5C(=O)N4[C@H]3c3cccc(OCCO)c3)cc2)[C@]12C(=O)Nc1ccc(I)cc12 | 2.08 |
| CCCCC(=C=CC[C@H](O)c1ccccc1OCCO)C[C@H](O)COCc1ccccc1 | 0.0668 |
| COc1ccc(-c2ccc3c(n2)CCCN3CC(O)CN2CCCc3nc(C)c(C)cc32)cc1 (stereo unspecified) | 1.19 |
| C[C@H]1Cc2c(-c3ccccc3)nc3c(c2CO1)CN(CCOc1ccccc1)CC3 | 1.17 |

From PubChem BioAssay
